Sampled rows, rich in hits. Any-hit rate of the full collection: about 14%.
LmPK inh = qHTS Assay for Inhibitors of Leishmania Mexicana Pyruvate Kinase (LmPK); Q27686; purified LmPK, Kinase-Glo ATP luminescence, 1 h; Potency, µM (series often up to 57.5 µM), usual class: inhibitors; 0.37% of 290,000 active; AID 1721, 2009
Target sequence (Q27686 whole entry, looked up): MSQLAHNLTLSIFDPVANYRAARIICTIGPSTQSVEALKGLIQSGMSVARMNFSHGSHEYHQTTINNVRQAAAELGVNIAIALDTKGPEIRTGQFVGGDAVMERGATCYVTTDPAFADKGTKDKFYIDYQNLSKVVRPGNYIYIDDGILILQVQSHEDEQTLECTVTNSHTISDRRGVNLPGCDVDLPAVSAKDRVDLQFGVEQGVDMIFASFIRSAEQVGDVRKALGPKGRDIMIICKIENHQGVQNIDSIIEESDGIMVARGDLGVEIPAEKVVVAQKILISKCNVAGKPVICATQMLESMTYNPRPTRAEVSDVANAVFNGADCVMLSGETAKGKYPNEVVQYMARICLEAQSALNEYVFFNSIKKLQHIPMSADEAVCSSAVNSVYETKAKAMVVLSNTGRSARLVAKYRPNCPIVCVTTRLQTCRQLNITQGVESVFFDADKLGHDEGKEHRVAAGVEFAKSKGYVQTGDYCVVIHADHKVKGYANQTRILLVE
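Screened at intermediate enzyme activity to detect both inhibitors and activators: LmPK at 0.1 nM, with a 0.5 nM enzyme column as activation reference. PEP 0.5 mM, ADP 0.1 mM; ATP detected by luminescence after 1 h.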
NS1 function inh = qHTS Assay for Inhibitors of Influenza NS1 Protein Function; Potency, µM (titrated, usually from 46.1 µM); 0.4% of 270,000 active; AID 2326, 2010; calls by dose curve; also: actives are rising curves; nearly all actives have a fitted effect of over 50% in size
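Read-out: OD600 growth recovery of NS1-expressing budding yeast. Cells grown overnight at 30C in -URA glucose medium, washed, resuspended and diluted 1:100 in 2% galactose assay medium, pH 6.0. Same strain lacking NS1 served as positive control.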
FBPA Giardia inh = qHTS Assay for Inhibitors of Fructose-1,6-bisphosphate Aldolase from Giardia Lamblia | Potency, µM (top dose mostly 59.6 µM), usual class: inhibitors | A8B2U2 | AID 2451, 2010 | purified Giardia FBPA | 0.71% of 290,000 active; also: nearly all actives have a fitted effect of over 55% in size
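40 nM FBPA preincubated 10 min at RT with compound (up to 57.5 uM final), then substrate plus GAPDH/TPI/NAD/arsenate coupling and diaphorase/resazurin added. Fluorescence read after 20 min at RT, 525/598 nm.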
Shiga toxin inh = A qHTS for Small Molecule Inhibitors of Shiga Toxin. 9.2% of 290,000 active. inhibition, % at 38.7 µM. Vero cells, Shiga toxin protein synthesis inhibition reporter; in the data active = inhibition mostly above about 28%, no sharp cut-off; inactive = mostly below about 43%
Cycloheximide cs = Cycloheximide Counterscreen for Small Molecule Inhibitors of Shiga Toxin. cell reporter, cycloheximide protein synthesis inhibition counterscreen. max response, %. 12% of 300,000 active. AID 2314, 2010; in the data active = max response mostly above about 13%, no sharp cut-off; inactive = mostly below about 14%; also: read at 38.3 µM for the half of the compounds with a filed dose
Large screens that a line does not name were inactive; ! = not confirmed by another sample. Unless noted, calls follow the shape of the dose curve; as a rule, active = well fitted curve in the direction sought with a large enough effect; inconclusive = small, poorly fitted or top-dose-only effect, or another doubt; inactive = no such curve, though single readings can be large; an effect the other way counts as inactive or inconclusive.

C/C(CC(=O)Nc1ccccn1)=N\NC(=O)c1cnccn1	FBPA Giardia inh inconclusive, Shiga toxin inh 79, Cycloheximide cs 44
CCN(CC(=O)N1CCOCC1)S(=O)(=O)c1ccc(F)cc1	none
COc1c(F)c(F)c(C(=O)Nc2ccc(N3CCN(C(C)=O)CC3)c(Cl)c2)c(F)c1F	none
O=C(O)c1ccccc1OC(=O)C12CC3CC(CC(C3)C1)C2	none
O=C(NCc1ccc(F)cc1)c1ccncc1	none
COc1ccc(-c2csc(N3C(=O)CNC3=S)n2)cc1	Shiga toxin inh 140, Cycloheximide cs 93
CCOC(=O)N1CCN(C(=O)/C=C/c2ccc(OC)cc2)CC1	none
CS(=O)(=O)N(CC(=O)NCC1CCCO1)c1cccc(Cl)c1 (configuration not stated)	Cycloheximide cs 15
Cc1nn2cc(-c3ccccc3)nc2[nH]c1=O	none
COc1cccc(OCC(=O)NNC(=O)c2ccc3ccccc3c2)c1	none (no result: FBPA Giardia inh)
O=C1NC(=S)N(Cc2ccco2)C(=O)/C1=C\c1cccs1	FBPA Giardia inh 16µM (no result: NS1 function inh)
N#CCn1nnc(-c2ccc3c(c2)OCO3)n1	Cycloheximide cs 34
COc1ccc(Cc2nnc(Cl)c3ccccc23)cc1OC	none
COc1ccc(NC(=O)CSc2ccccn2)cc1OC	none
O=[N+]([O-])c1ccc(S(=O)(=O)NCCN2CCOCC2)cc1	Shiga toxin inh 51
Cc1c(C(=O)NCCc2ccccc2)oc2ccccc12	Shiga toxin inh 75, Cycloheximide cs 29
CCN(CC)C(=O)Cn1cc(C(=O)C(=O)NCCc2c[nH]c3ccccc23)c2ccccc21	none
Oc1ccc(-c2csc(Nc3ncccn3)n2)cc1O	FBPA Giardia inh inconclusive, Shiga toxin inh 103, Cycloheximide cs 33 (no result: NS1 function inh)
CCOC(=O)COc1c(OC)cc(Cl)cc1C1Nc2ccccc2C(=O)N1c1ccccc1 (configuration not stated)	none
O=C(NCc1ccc(Cl)cc1)c1ccc(NC(=O)C2CCCO2)cc1 (configuration not stated)	none
CCOC(=O)c1c(C)[nH]c(C)c1S(=O)(=O)N(C)CC(=O)Nc1cccc(C)c1	none
CCOC(=O)c1ccc(NC(=O)Nc2ncc(Cl)cc2Cl)cc1	Cycloheximide cs 17
COC(=O)N1CCC2(CC1)CN(C(=O)Nc1ccccc1)C2	none (no result: LmPK inh, NS1 function inh, Shiga toxin inh, Cycloheximide cs)
O=C(NNC(=O)c1ccccc1C(F)(F)F)c1csc(N2CCOCC2)n1	none (no result: FBPA Giardia inh)
CSc1nc(N)n2nc(C(C)(C)C)cc2n1	Cycloheximide cs 15
COc1ccc(C(=O)N=c2sccn2C)cc1	Shiga toxin inh 71, Cycloheximide cs 33 (no result: NS1 function inh)
Cn1nc(C(=O)NCCCN2CCCCC2)c2c1-c1ccccc1SC2	none
Cn1cc(Cl)c(C(=O)NC2CCCCCC2)n1	Shiga toxin inh 23, Cycloheximide cs 14
O=C(Nc1ccccc1)c1csc(-c2ccccc2)n1	Shiga toxin inh 42.8, Cycloheximide cs 26.1
Cn1cc(Cl)c(C(=O)NNC(=S)NC2CCCCC2)n1	Shiga toxin inh 54, Cycloheximide cs 23
Cc1ccc(SCC(=O)Nc2ccc(-c3nnc(-c4ccco4)o3)cc2)cc1	Shiga toxin inh 43, Cycloheximide cs 16
COc1cc(CNCc2ccccn2)ccc1OCc1ccc(Cl)c(Cl)c1	Shiga toxin inh 64, Cycloheximide cs 20 (no result: NS1 function inh)
O=C(CCCc1ccccc1)Nc1ccccn1	Shiga toxin inh 74, Cycloheximide cs 19
CN(Cc1ccccc1)C(=O)CSc1nc2ccccc2c(=O)n1Cc1ccco1	Cycloheximide cs 37.8
Cn1ccsc1=NC(=O)c1ccc(OC(F)(F)F)cc1	Shiga toxin inh 83, Cycloheximide cs 36
CC(OC(=O)Cc1ccc(Br)cc1)C(=O)NC1CCCCC1C (configuration not stated)	none (no result: FBPA Giardia inh)
NS(=O)(=O)c1ccc2nc(NC(=O)CS(=O)(=O)c3ccccc3)sc2c1	none
COc1ccc(Br)cc1/C=C/c1ccc2cccc(O)c2n1	none
CN(C)c1ccc(/C=C/C=C/c2sc3ccccc3[n+]2C)cc1	none
Cc1cc(C)cc(-c2cc3c(c(-c4c(O)c(-c5cc(C)cc(C)c5)cc5c4CCCC5)c2O)CCCC3)c1	none (no result: LmPK inh, NS1 function inh, Shiga toxin inh, Cycloheximide cs)
COCCn1c(C)cc(C(=O)CSc2nc3ccccc3c(=O)n2Cc2ccco2)c1C	Shiga toxin inh 95.5, Cycloheximide cs 22.9
Cc1ccc(S(=O)(=O)N2CCOCC(=O)NCCOCCNC(=O)COCC2)cc1	none
O=C1NC(=O)/C(=C\c2cn(CC(=O)N3CCOCC3)c3ccccc23)S1	FBPA Giardia inh inconclusive
Cc1cccc(N2CCN(C(=O)CCNS(=O)(=O)c3ccc4c(c3)oc(=O)n4C)CC2)c1C	none
CCOc1ccccc1/C=N/NC(=O)c1ccc(Cn2cc([N+](=O)[O-])cn2)o1	none
Cc1ccccc1C1=NC(c2ccc(F)cc2F)ON1 (configuration not stated)	Cycloheximide cs 30
C/C=C(\C)C(=O)O[C@H]1C[C@@]2(C)CCC(C(C)C)C2(O)CC[C@@]1(C)O (some centres not stated)	none (no result: LmPK inh, NS1 function inh, Shiga toxin inh, Cycloheximide cs)
O=C(CSc1nnc(COc2ccccc2)n1-c1ccccc1)c1cccs1	Cycloheximide cs 34
CC(C)CC(=O)N(c1nnc(-c2cccnc2)s1)C1CCCC1	Cycloheximide cs 11
COCC(=O)/C=C1\Sc2ccccc2N1C	none
CC(=O)N(/N=C1\Sc2ccccc2C1=O)c1ccc(C)cc1C	Shiga toxin inh 121, Cycloheximide cs 59
COC(=O)CCC(=O)OC1(C)C(=O)C=C2C=C(C3CC3)N(c3ccc(OC)cc3)C=C2C1=O (configuration not stated)	FBPA Giardia inh inconclusive (no result: NS1 function inh, Shiga toxin inh, Cycloheximide cs)
O=C(c1noc2c1CCc1ccccc1-2)N1CCOCC1	Shiga toxin inh 43, Cycloheximide cs 36
O=C(NCCOc1ccccc1F)C1CCC(=O)N(CCc2cccc(F)c2)C1 (configuration not stated)	none (no result: FBPA Giardia inh)
O=C(NCCc1cccc(C(F)(F)F)c1)C1CCC(=O)N(C2CC2)C1 (configuration not stated)	none (no result: FBPA Giardia inh)
c1ccc(CNC2=NCCS2)cc1	none
O=C(c1cc(-c2ccco2)on1)N1CCc2ccccc2C1	none
Cc1cccc(CC(C)NC(=O)c2cc(COc3ccc(F)cc3F)on2)n1 (configuration not stated)	Shiga toxin inh 45, Cycloheximide cs 49
